What follows are sequences tested against CDH19 (assay: pooled miR-30 sensor sort-seq; sequence = guide strand). Conditions: shRNA.
Further: reference of the scale not given here.

Point of comparison: TTCATTGTCATTGATATCCGAA, sensor-assay potency score (higher = more potent) 0.271. Against it:
- TTTTCCAGAATGAATTTCCTGA — lower, -0.246
- TATTGGAATATATTCTCTCTGA — lower, -0.596

What follows are sequences tested against CDH20 in the same assay as above. Conditions: shRNA.

Point of comparison: TTGGATAATCACTTCGTAGTAT, sensor-assay potency score (higher = more potent) 0.305. Against it:
- TTCATCTCTGCATTGATGCCTT — lower, -0.00989
- TGATGATGAACTCTGACTCGGG — lower, -0.216
- TTCTTTGGCTTCTCTGTCCATG — lower, -0.339
- TATCTGAATGAAGCTTGCCGAC — lower, -1.28
- TGTAGTAGAAATGCTGACCATT — lower, -0.339
- TTGATTGTGACAGGAACACTTC — lower, -0.452
- TATCATTGACATCTGAGAGGGT — higher, 0.944
- TAGTATATTTCATCTCTGCATT — lower, -0.967
- TTGAGTTGTTGGTCACATCTGG — higher, 0.759
- TAGTATTCTTTGGCTTCTCTGT — lower, -0.859
- TTTCTTGCTTTCAAAACTCAGG — lower, -0.799

The sequences below were run against CDH24 in the same assay as above. Conditions: shRNA.

Point of comparison: TTCCTCAATGACAAAGAACTGG, sensor-assay potency score (higher = more potent) -0.774. Against it:
- ATCCAGAACAGTGTACACCAGC — lower, -0.986
- TGGATTGTCGTTGATGTCTTGC — higher, -0.503
- TAGGCTGGGTCAATGAGCGTGT — higher, -0.193
- TAGAGAAGCAACGCTCCGGATC — lower, -0.845
- TCATCAATCACAAATACGGTGC — higher, -0.0927
- TTGTCCTGGACAGTAAAGTTGG — higher, -0.744
- TTCTATGGGAACCAAGTAGGGG — lower, -0.879
- TTCATCTCTGTCCAGGGCCCGG — lower, -1.68
- TGCAAGTCTGTGCTGATGCTGA — higher, -0.691
- TCGTTGACATCGCTGAGCGTGA — higher, -0.691
- TTCGAGTCCGCAGCAGAGCAGG — lower, -1.36

The sequences below were run against CDH2 in the same assay as above. Conditions: shRNA.

Point of comparison: TCACATTTGGTGATTCTCGGTC, sensor-assay potency score (higher = more potent) 0.353. Against it:
- TTTCTCGATCAAGTCCAGCTGC — lower, -0.018
- TATTTCTTCAACTTCTGCTGAC — lower, 0.204
- TTGATTGTAAACATGTTGGGTG — higher, 0.885
- TATCTCTTACATCATCTTCTGG — lower, -0.0628
- TATTATCTCTTACATCATCTTC — lower, -0.354
- TTATCTTTAAATTAAGCTGAGC — lower, -0.63
- TTTGCTGCATATATCGATCTGG — lower, 0.226
- TTTTGTCTTTTACTTATCGTTT — lower, -0.959
- TTGATGACAATGTCAATGGGGT — lower, 0.314
- TTAACGTATACTGTTGCACTTT — lower, -0.309
- TTCATAGTCAAACACTAACAGG — lower, -1.55
- TAGTCAAACACTAACAGGGAGT — lower, -0.885
